Measured values published in article PMC7862700, “An all-to-all approach to the identification of sequence-specific readers for epigenetic DNA modifications on cytosine”.

Legend:
Assay in all cases: DAPPL (digital affinity profiling via proximity ligation, sequencing); 10 mM Tris-HCl pH 7.5, 50 mM NaCl, 1 mM DTT, 4% glycerol, room temperature, 30 min; GST-TFs on glutathione beads, 16-mer random dsDNA library, 0.1% formaldehyde crosslink after washing; high values mean tight binding
Conditions in all cases: protein: recombinant; tags: N-terminal GST; dsDNA, one strand shown
FLI1 = target: T1, FLI1 (Homo sapiens, UniProt Q01543 1-452)
T1 sequence: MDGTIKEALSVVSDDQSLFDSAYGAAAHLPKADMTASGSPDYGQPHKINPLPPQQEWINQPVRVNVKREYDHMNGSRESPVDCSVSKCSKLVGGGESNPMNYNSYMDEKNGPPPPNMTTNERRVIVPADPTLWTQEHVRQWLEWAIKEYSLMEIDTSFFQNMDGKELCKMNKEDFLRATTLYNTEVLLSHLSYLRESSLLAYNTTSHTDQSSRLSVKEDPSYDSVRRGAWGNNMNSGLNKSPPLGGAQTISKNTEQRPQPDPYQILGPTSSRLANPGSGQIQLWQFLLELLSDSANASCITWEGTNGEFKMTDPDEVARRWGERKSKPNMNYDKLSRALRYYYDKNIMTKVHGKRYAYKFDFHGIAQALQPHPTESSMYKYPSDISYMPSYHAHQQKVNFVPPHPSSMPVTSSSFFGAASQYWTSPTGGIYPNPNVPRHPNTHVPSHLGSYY
Summary of the method: (§1)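 Binding signal is given per hexamer as its read frequency for a factor divided by its frequency in the tag-only sample. GST-fused human transcription factors were expressed in yeast, captured on glutathione beads, barcoded with DNA and pooled with that sample, then incubated with 200 nmole of a 16-mer random double-stranded DNA library in Tris/NaCl/DTT/glycerol buffer for 30 min at room temperature. The pools were then washed, crosslinked, proximity-ligated, amplified by PCR and sequenced on an Illumina NextSeq500.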

ELK1 = target: T2, ELK1 (Homo sapiens, UniProt P19419 1-428)
T2 sequence: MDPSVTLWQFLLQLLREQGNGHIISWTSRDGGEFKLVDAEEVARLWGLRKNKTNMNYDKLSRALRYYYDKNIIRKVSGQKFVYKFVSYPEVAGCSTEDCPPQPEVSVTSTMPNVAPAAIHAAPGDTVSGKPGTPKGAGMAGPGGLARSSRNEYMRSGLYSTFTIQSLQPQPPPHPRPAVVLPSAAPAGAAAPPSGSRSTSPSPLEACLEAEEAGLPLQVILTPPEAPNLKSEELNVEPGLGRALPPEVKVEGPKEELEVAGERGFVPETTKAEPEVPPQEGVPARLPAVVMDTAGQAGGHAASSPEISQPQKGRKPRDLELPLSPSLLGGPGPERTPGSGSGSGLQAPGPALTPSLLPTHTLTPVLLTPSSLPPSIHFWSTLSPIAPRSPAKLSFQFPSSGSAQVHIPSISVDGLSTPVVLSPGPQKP
Summary of the method: as §1

GABPA = target: T3, GABPA (Homo sapiens, UniProt Q06546 1-454)
T3 sequence: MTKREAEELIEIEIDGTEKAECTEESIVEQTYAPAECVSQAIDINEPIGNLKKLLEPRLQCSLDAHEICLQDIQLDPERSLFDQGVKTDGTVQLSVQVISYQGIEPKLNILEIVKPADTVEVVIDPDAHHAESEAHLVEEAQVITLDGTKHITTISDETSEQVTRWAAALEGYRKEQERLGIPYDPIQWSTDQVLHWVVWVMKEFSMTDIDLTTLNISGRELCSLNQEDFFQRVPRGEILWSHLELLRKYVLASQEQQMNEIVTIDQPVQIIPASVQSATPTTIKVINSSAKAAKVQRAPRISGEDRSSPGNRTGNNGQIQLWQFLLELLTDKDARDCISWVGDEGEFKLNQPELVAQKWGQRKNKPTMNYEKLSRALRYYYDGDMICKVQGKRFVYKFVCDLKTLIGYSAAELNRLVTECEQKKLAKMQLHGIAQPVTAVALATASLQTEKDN
Summary of the method: as §1

ERG = target: T4, ERG (Homo sapiens, UniProt P11308 1-479)
T4 sequence: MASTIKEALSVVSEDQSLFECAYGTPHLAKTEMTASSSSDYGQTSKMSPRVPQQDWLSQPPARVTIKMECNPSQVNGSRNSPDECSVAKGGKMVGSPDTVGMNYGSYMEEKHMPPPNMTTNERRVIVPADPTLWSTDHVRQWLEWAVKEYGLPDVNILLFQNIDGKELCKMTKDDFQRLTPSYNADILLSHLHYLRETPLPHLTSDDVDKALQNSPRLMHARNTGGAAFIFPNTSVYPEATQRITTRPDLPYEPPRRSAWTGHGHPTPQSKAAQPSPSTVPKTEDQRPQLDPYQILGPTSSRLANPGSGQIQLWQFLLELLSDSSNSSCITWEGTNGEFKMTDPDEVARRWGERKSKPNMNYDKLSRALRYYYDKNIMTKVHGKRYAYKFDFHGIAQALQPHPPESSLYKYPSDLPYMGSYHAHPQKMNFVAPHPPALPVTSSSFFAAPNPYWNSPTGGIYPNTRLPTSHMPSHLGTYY
Summary of the method: as §1

ELF1 = ELF1 (Homo sapiens, UniProt P32519 1-619)
ELF1, sequence (P32519 whole entry): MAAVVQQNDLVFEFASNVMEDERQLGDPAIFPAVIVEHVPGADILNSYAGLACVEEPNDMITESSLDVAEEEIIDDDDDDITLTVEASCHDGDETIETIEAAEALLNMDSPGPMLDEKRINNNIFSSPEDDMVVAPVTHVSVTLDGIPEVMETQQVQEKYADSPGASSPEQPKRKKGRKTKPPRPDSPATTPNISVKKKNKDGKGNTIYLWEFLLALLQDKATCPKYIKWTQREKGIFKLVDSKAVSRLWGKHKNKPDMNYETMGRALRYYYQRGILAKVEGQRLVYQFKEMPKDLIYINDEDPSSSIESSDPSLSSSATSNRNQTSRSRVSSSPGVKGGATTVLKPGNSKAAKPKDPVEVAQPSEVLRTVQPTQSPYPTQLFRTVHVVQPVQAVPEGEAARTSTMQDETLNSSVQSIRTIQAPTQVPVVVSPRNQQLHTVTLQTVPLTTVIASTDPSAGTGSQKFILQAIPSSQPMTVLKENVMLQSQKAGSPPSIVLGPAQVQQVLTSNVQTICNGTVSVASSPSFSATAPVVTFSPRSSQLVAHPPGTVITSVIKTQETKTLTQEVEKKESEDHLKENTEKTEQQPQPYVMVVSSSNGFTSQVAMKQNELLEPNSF
Summary of the method: as §1

EHF = target: T5, EHF (Homo sapiens, UniProt Q9NZC4 1-300)
T5 sequence: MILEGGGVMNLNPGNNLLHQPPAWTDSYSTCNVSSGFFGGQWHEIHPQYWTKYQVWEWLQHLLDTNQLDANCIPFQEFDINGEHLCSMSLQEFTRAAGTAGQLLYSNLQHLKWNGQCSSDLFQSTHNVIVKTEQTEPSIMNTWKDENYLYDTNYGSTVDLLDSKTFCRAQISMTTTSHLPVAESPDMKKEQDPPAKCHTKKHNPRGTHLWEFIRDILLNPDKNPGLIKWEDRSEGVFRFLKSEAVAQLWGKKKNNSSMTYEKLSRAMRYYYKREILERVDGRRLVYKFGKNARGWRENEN
Summary of the method: as §1

SPI1 = SPI1 (Homo sapiens, UniProt P17947 1-270)
Summary of the method: as §1

SPIB = SPIB (Homo sapiens, UniProt Q01892 1-262)
SPIB, sequence (Q01892 whole entry): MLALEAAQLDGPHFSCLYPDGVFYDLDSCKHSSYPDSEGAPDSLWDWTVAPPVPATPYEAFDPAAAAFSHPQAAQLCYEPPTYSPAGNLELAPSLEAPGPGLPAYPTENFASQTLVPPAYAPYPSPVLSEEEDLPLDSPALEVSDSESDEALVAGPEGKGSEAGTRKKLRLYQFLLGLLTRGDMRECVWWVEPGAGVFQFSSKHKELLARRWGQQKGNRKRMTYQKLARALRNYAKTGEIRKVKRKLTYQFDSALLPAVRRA
Summary of the method: as §1

ELK3 = target: T6, ELK3 (Homo sapiens, UniProt P41970 1-407)
T6 sequence: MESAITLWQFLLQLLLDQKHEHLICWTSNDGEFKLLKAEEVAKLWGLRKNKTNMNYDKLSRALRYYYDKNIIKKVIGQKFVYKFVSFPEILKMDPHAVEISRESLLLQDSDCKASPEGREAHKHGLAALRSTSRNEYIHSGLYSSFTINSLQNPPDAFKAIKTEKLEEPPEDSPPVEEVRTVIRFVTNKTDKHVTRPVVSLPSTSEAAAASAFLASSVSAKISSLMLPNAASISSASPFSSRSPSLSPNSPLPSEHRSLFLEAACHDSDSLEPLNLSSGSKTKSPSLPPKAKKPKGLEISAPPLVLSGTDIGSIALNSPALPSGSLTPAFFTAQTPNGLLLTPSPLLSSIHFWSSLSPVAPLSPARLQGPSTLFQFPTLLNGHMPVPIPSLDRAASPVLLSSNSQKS
Summary of the method: as §1

FEV = target: T7, FEV (Homo sapiens, UniProt Q99581 1-238)
T7 sequence: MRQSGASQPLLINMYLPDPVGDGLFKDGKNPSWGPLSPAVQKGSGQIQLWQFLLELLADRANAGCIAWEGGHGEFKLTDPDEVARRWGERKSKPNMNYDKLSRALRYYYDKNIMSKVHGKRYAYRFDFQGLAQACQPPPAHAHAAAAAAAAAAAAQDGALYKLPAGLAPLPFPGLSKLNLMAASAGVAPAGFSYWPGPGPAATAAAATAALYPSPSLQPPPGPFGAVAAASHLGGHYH
Summary of the method: as §1

ETV5 = ETV5 (Homo sapiens, UniProt P41161 1-510)
ETV5, sequence (P41161 whole entry): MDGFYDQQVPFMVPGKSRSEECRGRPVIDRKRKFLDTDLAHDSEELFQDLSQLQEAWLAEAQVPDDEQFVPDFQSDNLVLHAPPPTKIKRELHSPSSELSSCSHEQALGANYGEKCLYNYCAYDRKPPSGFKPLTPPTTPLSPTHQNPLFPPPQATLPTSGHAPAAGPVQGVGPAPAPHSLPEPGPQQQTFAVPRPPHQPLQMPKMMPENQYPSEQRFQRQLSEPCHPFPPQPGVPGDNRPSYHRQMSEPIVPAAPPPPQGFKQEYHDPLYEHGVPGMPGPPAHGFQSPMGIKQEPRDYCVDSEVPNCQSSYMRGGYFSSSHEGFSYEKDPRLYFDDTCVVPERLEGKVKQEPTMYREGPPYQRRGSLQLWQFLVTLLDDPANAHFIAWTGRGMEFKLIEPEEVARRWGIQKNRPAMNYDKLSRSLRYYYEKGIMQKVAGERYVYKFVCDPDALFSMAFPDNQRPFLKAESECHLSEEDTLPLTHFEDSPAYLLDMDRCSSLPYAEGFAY
Summary of the method: as §1

SPIC = target: T8, SPIC (Homo sapiens, UniProt Q8N5J4 1-248)
T8 sequence: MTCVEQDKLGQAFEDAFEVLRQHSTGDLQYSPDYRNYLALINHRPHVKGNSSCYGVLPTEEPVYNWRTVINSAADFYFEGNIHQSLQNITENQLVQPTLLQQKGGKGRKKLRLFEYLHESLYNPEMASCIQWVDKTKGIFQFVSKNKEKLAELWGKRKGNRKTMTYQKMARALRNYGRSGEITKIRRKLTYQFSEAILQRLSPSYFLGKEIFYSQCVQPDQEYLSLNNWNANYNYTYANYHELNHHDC
Summary of the method: as §1

ELF4 = ELF4 (Homo sapiens, UniProt Q99607 1-663)
ELF4, sequence (Q99607 whole entry): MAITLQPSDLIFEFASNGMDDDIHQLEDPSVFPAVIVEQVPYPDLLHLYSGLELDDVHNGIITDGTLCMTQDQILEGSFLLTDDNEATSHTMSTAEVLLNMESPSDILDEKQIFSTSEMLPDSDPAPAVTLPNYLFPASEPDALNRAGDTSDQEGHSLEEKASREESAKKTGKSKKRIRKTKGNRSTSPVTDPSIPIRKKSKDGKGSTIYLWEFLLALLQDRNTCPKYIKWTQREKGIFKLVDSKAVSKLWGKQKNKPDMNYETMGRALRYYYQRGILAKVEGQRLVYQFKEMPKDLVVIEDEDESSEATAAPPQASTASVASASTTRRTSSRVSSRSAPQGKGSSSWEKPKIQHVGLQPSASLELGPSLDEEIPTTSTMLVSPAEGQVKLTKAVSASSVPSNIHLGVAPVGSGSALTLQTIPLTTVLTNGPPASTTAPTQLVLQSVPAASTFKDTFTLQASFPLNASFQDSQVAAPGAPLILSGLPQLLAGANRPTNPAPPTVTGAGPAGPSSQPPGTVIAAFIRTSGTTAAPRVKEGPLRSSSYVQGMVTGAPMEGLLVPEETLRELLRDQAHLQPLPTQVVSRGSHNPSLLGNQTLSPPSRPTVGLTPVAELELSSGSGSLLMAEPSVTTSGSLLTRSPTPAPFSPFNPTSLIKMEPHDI
Summary of the method: as §1

ELK4 = target: T9, ELK4 (Homo sapiens, UniProt P28324-2 1-405)
T9 sequence: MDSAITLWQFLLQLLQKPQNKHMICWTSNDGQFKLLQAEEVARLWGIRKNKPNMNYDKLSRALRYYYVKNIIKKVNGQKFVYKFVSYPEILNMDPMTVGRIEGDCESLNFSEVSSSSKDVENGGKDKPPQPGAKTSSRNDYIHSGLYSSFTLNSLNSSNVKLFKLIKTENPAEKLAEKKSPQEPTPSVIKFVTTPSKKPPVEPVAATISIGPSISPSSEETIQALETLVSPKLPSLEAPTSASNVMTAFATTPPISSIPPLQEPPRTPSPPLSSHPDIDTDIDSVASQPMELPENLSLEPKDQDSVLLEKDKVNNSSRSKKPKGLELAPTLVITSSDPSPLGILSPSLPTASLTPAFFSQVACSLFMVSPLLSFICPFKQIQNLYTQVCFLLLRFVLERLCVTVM
Summary of the method: as §1

ETV2 = target: T10, ETV2 (Homo sapiens, UniProt O00321 1-342)
T10 sequence: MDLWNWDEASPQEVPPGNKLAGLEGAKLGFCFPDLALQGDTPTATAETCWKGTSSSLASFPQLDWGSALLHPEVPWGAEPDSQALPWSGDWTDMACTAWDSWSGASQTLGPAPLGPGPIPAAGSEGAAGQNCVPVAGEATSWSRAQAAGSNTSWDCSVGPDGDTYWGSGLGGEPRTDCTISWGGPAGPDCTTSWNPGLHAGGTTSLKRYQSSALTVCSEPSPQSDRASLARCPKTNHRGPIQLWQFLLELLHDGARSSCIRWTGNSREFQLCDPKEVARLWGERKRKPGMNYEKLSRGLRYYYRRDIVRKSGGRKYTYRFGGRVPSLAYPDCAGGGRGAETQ
Summary of the method: as §1

ELF3 = target: T11, ELF3 (Homo sapiens, UniProt P78545 1-371)
T11 sequence: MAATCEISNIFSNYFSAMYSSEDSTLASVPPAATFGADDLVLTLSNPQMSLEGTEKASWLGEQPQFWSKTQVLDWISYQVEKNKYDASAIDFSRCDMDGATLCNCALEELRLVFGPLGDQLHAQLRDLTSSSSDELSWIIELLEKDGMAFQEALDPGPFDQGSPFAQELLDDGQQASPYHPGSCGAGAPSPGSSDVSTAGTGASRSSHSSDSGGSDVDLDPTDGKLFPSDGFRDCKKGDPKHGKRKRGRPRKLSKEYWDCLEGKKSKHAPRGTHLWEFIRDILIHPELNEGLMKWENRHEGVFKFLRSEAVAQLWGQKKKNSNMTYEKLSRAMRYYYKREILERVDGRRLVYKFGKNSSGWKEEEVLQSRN
Summary of the method: as §1

ETV1 = ETV1 (Homo sapiens, UniProt P50549 1-477)
ETV1, sequence (P50549 whole entry): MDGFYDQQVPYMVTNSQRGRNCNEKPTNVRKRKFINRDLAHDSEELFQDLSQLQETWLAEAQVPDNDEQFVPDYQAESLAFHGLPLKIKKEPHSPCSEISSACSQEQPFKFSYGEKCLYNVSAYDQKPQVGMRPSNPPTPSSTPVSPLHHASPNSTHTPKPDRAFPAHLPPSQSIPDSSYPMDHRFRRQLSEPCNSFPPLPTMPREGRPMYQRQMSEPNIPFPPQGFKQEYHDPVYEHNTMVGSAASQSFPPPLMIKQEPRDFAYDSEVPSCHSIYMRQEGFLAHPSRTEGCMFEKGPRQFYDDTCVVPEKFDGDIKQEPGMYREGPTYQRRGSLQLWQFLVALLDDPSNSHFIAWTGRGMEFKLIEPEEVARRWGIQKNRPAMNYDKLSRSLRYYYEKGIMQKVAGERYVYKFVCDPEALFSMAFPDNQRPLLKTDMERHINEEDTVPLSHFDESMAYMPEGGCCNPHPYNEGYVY
Summary of the method: as §1

Sequence	binding signal (FLI1)	binding signal (ELK1)	binding signal (GABPA)	binding signal (ERG)	binding signal (ELF1)	binding signal (EHF)	binding signal (SPI1)	binding signal (SPIB)	binding signal (ELK3)	binding signal (FEV)	binding signal (ETV5)	binding signal (SPIC)	binding signal (ELF4)	binding signal (ELK4)	binding signal (ETV2)	binding signal (ELF3)	binding signal (ETV1)
GGATGT	1.5 fold enrichment (6-mer frequency, TF over GST control)	1.7 fold enrichment (6-mer frequency, TF over GST control)	1.39 fold enrichment (6-mer frequency, TF over GST control)	1.82 fold enrichment (6-mer frequency, TF over GST control)	1.44 fold enrichment (6-mer frequency, TF over GST control)	1.74 fold enrichment (6-mer frequency, TF over GST control)	1.53 fold enrichment (6-mer frequency, TF over GST control)	1.61 fold enrichment (6-mer frequency, TF over GST control)	1.65 fold enrichment (6-mer frequency, TF over GST control)	2.08 fold enrichment (6-mer frequency, TF over GST control)	1.77 fold enrichment (6-mer frequency, TF over GST control)	1.41 fold enrichment (6-mer frequency, TF over GST control)	1.39 fold enrichment (6-mer frequency, TF over GST control)	1.36 fold enrichment (6-mer frequency, TF over GST control)	1.44 fold enrichment (6-mer frequency, TF over GST control)	1.61 fold enrichment (6-mer frequency, TF over GST control)	1.69 fold enrichment (6-mer frequency, TF over GST control)
CCGGCC	1.27 fold enrichment (6-mer frequency, TF over GST control)	1.27 fold enrichment (6-mer frequency, TF over GST control)	1.13 fold enrichment (6-mer frequency, TF over GST control)	1.18 fold enrichment (6-mer frequency, TF over GST control)	1.16 fold enrichment (6-mer frequency, TF over GST control)	1.1 fold enrichment (6-mer frequency, TF over GST control)	1.04 fold enrichment (6-mer frequency, TF over GST control)	1.18 fold enrichment (6-mer frequency, TF over GST control)	1.33 fold enrichment (6-mer frequency, TF over GST control)	1.54 fold enrichment (6-mer frequency, TF over GST control)	1.17 fold enrichment (6-mer frequency, TF over GST control)	1.32 fold enrichment (6-mer frequency, TF over GST control)	1.08 fold enrichment (6-mer frequency, TF over GST control)	1.27 fold enrichment (6-mer frequency, TF over GST control)	1.22 fold enrichment (6-mer frequency, TF over GST control)	1.14 fold enrichment (6-mer frequency, TF over GST control)	1.27 fold enrichment (6-mer frequency, TF over GST control)
